Drawing on PubChem BioAssay AID1347434 (National Center for Advancing Translational Sciences (NCATS), 2020), this text covers Potency for 16 molecules.

The structures appear in SMILES notation. Among all 1,200 compounds or so, about 30 (2%) were called active. Roughly 23% stayed inconclusive and do not appear here. The call rests on the fitted dose curve; in most records, active means well fitted inhibition curve with a large enough effect; inconclusive means small, poorly fitted or top-dose-only effect; inactive means flat fitted curve, though single readings scatter. Shown is part of a subset that was picked to be rich in actives. A call without a number means that no potency is given here.
Potency means the concentration at half of the fitted maximal effect.

Chain of Single-stranded DNA cytosine deaminase (Homo sapiens) (Q9GZX7 whole entry, looked up): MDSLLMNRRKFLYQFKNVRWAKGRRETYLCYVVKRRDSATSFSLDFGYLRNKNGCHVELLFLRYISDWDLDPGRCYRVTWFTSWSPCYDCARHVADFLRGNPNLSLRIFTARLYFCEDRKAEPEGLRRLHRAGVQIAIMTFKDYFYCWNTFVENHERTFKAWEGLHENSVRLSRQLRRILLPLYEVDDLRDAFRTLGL

This assay concerns the target Single-stranded DNA cytosine deaminase (Homo sapiens) (UniProt Q9GZX7). The experiment in a line: Confirmatory qHTS assay for inhibitors of Activation Induced Cytidine Deaminase (AID): AID signals. To be noted: recombinant AID, FRET deamination/UDG coupled fluorescence, 4 h; series mostly up to 115 µM. From the text:
Assay Provider (PI) Patricia Gearhart Ph.D. National Institute on Aging National Institute of Health (NIH), Bethesda, MD Assay Provider (PI) Rahul Kohli Ph.D. Perelman School of Medicine University of Pennsylvania, Philadelphia, PA Activation-Induced Deaminase (AID) is a cytosine deaminase which converts cytosine into uracil within stretches of ssDNA. The presence of uracil in DNA initiates a cascade of mutagenic DNA repair to introduce point mutations and DNA double strand breaks. Specific targeting of AID to the immunoglobulin heavy chain loci (Igh) promotes mutagenesis in the antibody variable region for somatic hypermutation (SHM) or switch regions leading to class switch recombination (CSR). However, AID also plays a role in accumulating unnecessary mutations across the genome. Mis-targeting of AID results in the initiation of tumor development and leads to greater drug resistance among cancer cells when continually expressed. To identify an AID inhibitor, a small molecule library will be screened in collaboration with NCATS core facility at NIH. To confirm biological function, inhibitors will be examined in an in vitro murine B-cell activation assay and subsequent secondary validation screens. Top molecules will be further screened to identify inhibitory efficacy against a wild type primary splenocytes assay. Using these approaches, we hope to identify a small molecule with great efficacy and low toxicity for use as a molecular probe to further characterize AID's intricacies, or even as a therapeutic. A FRET based analysis of cytosine deamination, was developed to identify potential inhibitors of AID catalytic activity. This screen has two signal output, Read 1 evaluates the AID inhibition response. The second readout (Read 2) evaluates UDG response and is uses as a counterscreen to exclude false positive inhibitors. Inhibition in AID and inactivity in the UDG signal is the desired outcome for this assay.
PROTOCOL TABLE SEQUENCE No. (e.g., 1, 2, 3, etc.); […] (e.g., Cells, Incubation, Reagent, etc.); VALUE; DESCRIPTION 1a; Reagent; 3 uL; [4/3x] 1 uM AID/2.67 U/mL UDG 1b; Reagent; 3 uL; 2 U/mL UDG 1c; Reagent; 3 uL; 1 uM AID 2a; Compound; 46 nL; Follow-up plates (0.64 uM - 10 mM) 2b; Control; 46 nL; ATA (16.4 nM - 10 mM) 3; Time; 10 min; incubation at room temperature 4; Reagents; 1 uL; [4x] 250 nM DJC20 / 250 nM DJC23 [Substrate] 5; Time; 4 hr; incubation at room temperature 6; Reagent; 4 uL; [2x] 250 mM NaOH 7; Time; 15 sec; centrifuge at 1000 rpm 8; Time; 30 min; incubation at room temperature 9a; Detection; fluorescence (Read 1: AID); EnVision (PerkinElmer) plate reader, 540 excitation and 590 emission filters 9b; Detection; fluorescence (Read 2: UDG); EnVision (PerkinElmer) plate reader, 560 excitation and 665 emission filters NOTES (numbers refer to sequence above) 1a; Reagents were dispensed in a medium-binding black solid-bottom Greiner plates (789176F) using a BioRptr liquid dispenser. Dispense 3 uL of [4/3x] 1 uM AID (provided by Kohli lab) and [4/3x] 2 U/mL UDG (NEB M0280L) into columns 1, 2, 5 to 48. 1b; Dispense 3 uL of [4/3x] 2 U/mL UDG into column 3. 1c; Dispense 3 uL of [4/3x] 1 uM AID into column 4. 2a; Compound ([…] [uM]: 0.64; 3.2; 16; 80; 400; 2,000; 10,000; 20,000) double pin-transferred (Dip Factor = 2) using the Kalypsys (Wako USA) pintool equipped with a 1536 pinhead for a final concentration range of 7.32 nM - 114 uM. 2b; 10 mM Aurintricarboxylic Acid (Sigma A1895) (ATA, 8-point, n = 2, 1:2.5 dilution in column 2) double pin-transferred (Dip Factor = 2) using the Kalypsys (Wako USA) pintool equipped with a 1536 pinhead for a [final] range of 186 nM - 114 uM. 3; Room temperature incubation. 4; Dispense 1 uL of substrate mixture from the Kohli lab [4x] […] DJC20 and [4x] 250 nM DJC23 into columns 1 to 48 . 5; Room temperature incubation. 6; Dispense 4 uL of […] [2x] 250 mM NaOH into columns 1 to 48. 7; Centrifugation step to remove bubbles. […]
As to `NC(Cc1cc(O)c(O)cc1O)C(=O)O` (stereo unspecified), the Potency was 22.4 µM (active).
Then `CCCC1=Nc2cc(C(=O)NCCCN(CC)CC)ccc2Sc2ccccc21`, with “inactive”; and `O=S1(=O)N(CCN2CC=C(c3c[nH]c4cc(F)ccc34)CC2)c2cccc3c2N1CCC3`, with “inactive”.
Then `CN1CC[C@@]2(C)c3cc(O)ccc3N(C)C12` (stereo partly specified), with 22.4 µM (active).
Then `O=C(Nc1cc(C(F)(F)F)cc(C(F)(F)F)c1)c1cccn(Cc2ccccc2Cl)c1=O`, with “inactive”.
`Cc1ccc(NC(=O)N(Cc2ccc3c(c2)OCO3)C2CCN(Cc3ccccc3)CC2)cc1C`: the Potency entry is “inactive”.
Next, `Cc1ccccc1CN1C(=O)C(C)N=C(c2ccccc2)c2ccccc21` (stereo unspecified): “inactive”; `O=C(c1ccc2c(c1)N(Cc1ccc(F)cc1)C(=O)c1ccccc1S2)N1CCC2(CC1)OCCO2`: “inactive”.
Next, `Cc1c(C(c2ccc(Cl)cc2Cl)c2c(O)c3ccccc3oc2=O)c(=O)n(-c2ccccc2)n1C` (stereo unspecified): “inactive”; `CC(=O)c1c(O)c(C)c(O)c(Cc2c(O)c3c(c(C(=O)/C=C/c4ccccc4)c2O)OC(C)(C)C=C3)c1O`: 14.1 µM (active); `Cc1cccc(CN2C(=O)CN=C(c3ccccc3)c3cc(Cl)ccc32)c1`: “inactive”.
Next, `Cc1cccc(-c2nc(CN3C(=O)CN=C(c4ccccc4)c4ccccc43)c(C)o2)c1`: “inactive”.
Take `COc1ccc2c(c[n+](C)c3c4cc5c(cc4ccc23)OCO5)c1OC`: the Potency is 17.8 µM (active).
Then `Cc1ccccc1CN1C(=O)CN=C(c2ccccc2)c2cc(Cl)ccc21`, with “inactive”; and `NCC(O)c1cc(O)c(O)cc1F` (stereo unspecified), with “inactive”.
Then `COc1cc(C(c2c(O)c3ccccc3oc2=O)c2c(C)n(C)n(-c3ccccc3)c2=O)ccc1O` (stereo unspecified), with “inactive”.
